In PubChem BioAssay (NCATS) one finds Potency data, which are given here for 38 compounds.

Inconclusive results are not listed. Entries that show only a call come without a potency. Active and inactive are the calls of the source. Calls follow the shape of the dose curve; as a rule, active = well fitted inhibition curve with a large enough effect; inconclusive = small, poorly fitted or top-dose-only effect; inactive = flat fitted curve, though single readings scatter.

The subject of this assay is Zika virus NS2B-NS3 protease. In words: Primary screen GU AMC qHTS for Zika virus inhibitors (AID 1347154). Also: nearly all actives have a fitted effect of over 70% in size. The settings on record: Zika NS2B-NS3 unlinked protease, AMC fluorogenic substrate; series mostly up to 54.1 µM. The method in brief: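 Fluorogenic AMC-substrate cleavage by noncovalent NS2B-NS3 protease complex (25 nM, pH 8.0 Tris buffer with Tween 20) followed for 15 minutes at room temperature (~20% conversion). Percent inhibition from ex340/em450 signal change, fitted by 4-parameter Hill equation.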
As to `C[N+](C)(CCOc1ccccc1)Cc1cccs1`, the Potency result is “inactive”.

Regarding `Cc1cccc(C)c1NC(=O)c1cc(S(N)(=O)=O)c(Cl)cc1O`, the Potency result is “inactive”.

Regarding `COc1cc(OC)nc(O[C@H](C(=O)O)C(OC)(c2ccccc2)c2ccccc2)n1`, the Potency result is “inactive”.

With `CCC[C@H](N[C@@H](C)C(=O)N1[C@H](C(=O)O)C[C@@H]2CCCC[C@@H]21)C(=O)OCC`, the Potency entry was “inactive”.

As to `CCCC(=O)O[C@]1(C(=O)CC)CC[C@H]2[C@@H]3CCC4=CC(=O)CC[C@]4(C)[C@H]3[C@@H](O)C[C@@]21C`, the Potency result was “inactive”.

In the case of `O=C1c2ccccc2CCc2ccccc21`, the Potency entry was “inactive”.

`CC(NC(CCc1ccccc1)C(=O)O)C(=O)N1C(=O)N(C)CC1C(=O)O` (stereo not drawn): the Potency entry is “inactive”.

With `COc1ccc2c(c1)c(CC(=O)OC/C=C(\C)CC/C=C(\C)CCC=C(C)C)c(C)n2C(=O)c1ccc(Cl)cc1`, the Potency result was “inactive”.

For the compound `O=C(O)CCC(=O)OC[C@@H](NC(=O)C(Cl)Cl)[C@H](O)c1ccc([N+](=O)[O-])cc1`, the Potency entry is “inactive”.

Regarding `O=C(CS(=O)Cc1ccco1)NC/C=C\COc1cc(CN2CCCCC2)ccn1` (stereo not drawn), the Potency entry was “inactive”.

In the case of `Cc1ccc(CCn2c3c(c4cc(Cl)ccc42)CN(C)CC3)cn1`, the Potency entry was “inactive”.

With `CN(C)CCCOC1(Cc2ccccc2)CCCCCC1`, the Potency result was “inactive”.

With `CN(C)C(=O)CNC(=O)Cc1ccccc1`, the Potency entry is “inactive”.

Turning to `CC(C)C[C@@H]1[C@H](c2ccccc2)OC(=O)N1CCCN1CCCCCC1`, the Potency entry was “inactive”.

For the compound `Cc1ccc2c(Cl)cc(Cl)c(O)c2n1`, the Potency result was “inactive”.

Consider `CN1CCCN=C1/C=C/c1cccs1`, for which the Potency result was “inactive”.

Take `NS(=O)(=O)c1cc2c(cc1Cl)CN(C1CCCCC1)C2=O`: the Potency result was “inactive”.

For the compound `COc1cc(S(N)(=O)=O)cc(C(=O)O)c1OC`, the Potency entry was “inactive”.

As for `CN1Cc2cc(C(=O)N3CCC(C4CCNCC4)CC3)ccc2NC(CC(=O)O)C1=O` (stereo not drawn), the Potency result is “inactive”.

For the compound `C=C(C)C(=O)OCC(O)CO` (stereo not drawn), the Potency entry is “inactive”.

In the case of `CC1CCCCN1CCCOC(=O)c1ccc(OC2CCCCC2)cc1` (stereo not drawn), the Potency entry is “inactive”.

In the case of `CCC(C(=O)OCCN1CCOC(c2ccccc2)C1C)c1ccccc1` (stereo not drawn), the Potency result is “inactive”.

Regarding `Oc1ccccc1`, the Potency result was “inactive”.

Consider `CC[N+]1(CC)CCC(=C(c2ccccc2)c2ccccc2)C1C` (stereo not drawn), for which the Potency result is “inactive”.

In the case of `CC(=O)/C=C/C=C1/C2CCC(C2)C1(C)C` (stereo not drawn), the Potency result was “inactive”.

As for `CCN1CCCC1CN` (stereo not drawn), the Potency result is “inactive”.

Take `Cc1[nH]cnc1-c1ccc(Cl)cc1`: the Potency entry was “inactive”.

With `CO/N=C(/C(=O)N[C@@H]1C(=O)N2C(C(=O)OCOC(=O)C(C)(C)C)=C(C)CS[C@H]12)c1csc(N)n1`, the Potency result was “inactive”.

As to `COC(=O)/C=C\C(=O)OC`, the Potency result is “inactive”.

In the case of `COCCOCC(OC)OC`, the Potency result is “inactive”.

As to `CC(C)(C)C(O)/C=C/c1ccc2c(c1)OCO2` (stereo not drawn), the Potency entry was “inactive”.

`CC(Oc1c(Cl)cccc1Cl)C1=NCCN1` (stereo not drawn): the Potency entry is “inactive”.

As to `O=C(O)C1CCC1`, the Potency result was “inactive”.

In the case of `CC(C)=CCNc1ncnc2c1ncn2[C@@H]1O[C@H](CO)[C@@H](O)[C@H]1O`, the Potency result was “inactive”.

On to `O=C(O)CNC(=O)CNC(=O)CNC(=O)CSC(=O)c1ccccc1`, for which the Potency entry is “inactive”.

With `CC(CC(C#N)(c1ccccc1)C(C)C)N(C)C` (stereo not drawn), the Potency entry was “inactive”.

For `Cc1ncc([N+](=O)[O-])n1C`, the Potency entry was “inactive”.

With `CC[N+](CC)(CC)CCOC(=O)C(C1CCCC1)C1CCCC1`, the Potency result is “inactive”.
